# Reference: the supplement of paper PMC8728848
# The entries come from a sample that favours the strongest signals as a whole.
# Tests used:
# Experiment in all cases: glycan array binding signal (z-score within array); higher = stronger binding
# Settings in all cases: glycan notation: IUPAC condensed, linker removed
# [1] = target: Fuc(a1-2)Gal(b1-3)GlcNAc(b1-3)[Neu5Ac(a2-6)Gal(b1-4)GlcNAc(b1-6)]Gal(b1-4)Glc
# Outline: (§1)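 The binding signal is a Z-score computed within each array. Data were drawn from 3228 arrays in the Consortium for Functional Glycomics database, restricted to those with a known protein sequence. Scores were averaged over arrays of the same protein sequence at different concentrations or buffers, and over linkers, and negative values can be taken as non-binding.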
# [2] = target: Fuc(a1-2)Gal(b1-3)[Fuc(a1-4)]GlcNAc(b1-2)Man(a1-3)[Fuc(a1-2)Gal(b1-3)[Fuc(a1-4)]GlcNAc(b1-2)Man(a1-6)]Man(b1-4)GlcNAc(b1-4)GlcNAc
# Outline: as §1
# [3] = target: Fuc(a1-2)Gal(b1-4)[Fuc(a1-3)]GlcNAc(b1-2)[Fuc(a1-2)Gal(b1-4)[Fuc(a1-3)]GlcNAc(b1-4)]Man(a1-3)[Fuc(a1-2)Gal(b1-4)[Fuc(a1-3)]GlcNAc(b1-2)Man(a1-6)]Man(b1-4)GlcNAc(b1-4)GlcNAc
# Outline: as §1
# [4] = target: Fuc(a1-2)Gal(b1-4)[Fuc(a1-3)]GlcNAc(b1-3)GalNAc
# Outline: as §1
# [5] = target: Fuc(a1-2)[Gal(a1-3)]Gal(b1-3)GlcNAc(b1-2)Man(a1-3)[Fuc(a1-2)[Gal(a1-3)]Gal(b1-3)GlcNAc(b1-2)Man(a1-6)]Man(b1-4)GlcNAc(b1-4)GlcNAc
# Outline: as §1
# [6] = target: Fuc(a1-2)[Gal(a1-3)]Gal(b1-4)GlcNAc(b1-3)GalNAc
# Outline: as §1
# [7] = target: Fuc(a1-2)[Gal(a1-3)]Gal(b1-4)[Fuc(a1-3)]GlcNAc(b1-3)GalNAc
# Outline: as §1
# [8] = target: Fuc(a1-2)[GalNAc(a1-3)]Gal(b1-4)GlcNAc(b1-3)GalNAc
# Outline: as §1
# [9] = target: Fuc(a1-2)[GalNAc(a1-3)]Gal(b1-4)[Fuc(a1-3)]GlcNAc(b1-3)GalNAc
# Outline: as §1
# [10] = target: Fuc(a1-3)[Gal(b1-4)]GlcNAc(b1-3)GalNAc
# Outline: as §1
# [11] = target: Fuc(a1-3)[Gal(b1-4)]GlcNAc(b1-4)Gal(b1-4)[Fuc(a1-3)]GlcNAc
# Outline: as §1
# Gal(a1-2)Gal = target: Gal(a1-2)Gal
# Outline: as §1
# Gal(a1-6)Glc = target: Gal(a1-6)Glc
# Outline: as §1
# [12] = target: Gal(b1-3)GlcNAc(a1-6)Gal(b1-4)GlcNAc
# Outline: as §1
# [13] = target: Gal(b1-3)GlcNAc(b1-2)Man(a1-3)[Gal(b1-3)GlcNAc(b1-2)Man(a1-6)]Man(b1-4)GlcNAc(b1-4)GlcNAc
# Outline: as §1
# [14] = target: Gal(b1-3)GlcNAc(b1-3)Gal(b1-4)Glc
# Outline: as §1
# [15] = target: Gal(b1-3)GlcNAc(b1-3)Gal(b1-4)GlcNAc(b1-2)Man(a1-3)[Gal(b1-3)GlcNAc(b1-3)Gal(b1-4)GlcNAc(b1-2)Man(a1-6)]Man(b1-4)GlcNAc(b1-4)GlcNAc
# Outline: as §1
# [16] = target: Gal(b1-3)GlcNAc(b1-6)GalNAc
# Outline: as §1
# [17] = target: Gal(b1-4)GlcNAc(b1-2)[Gal(b1-4)GlcNAc(b1-6)]Man(a1-6)[Gal(b1-4)GlcNAc(b1-2)Man(a1-3)]Man(b1-4)GlcNAc(b1-4)[Fuc(a1-6)]GlcNAc
# Outline: as §1
# [18] = target: Gal(b1-4)GlcNAc(b1-3)Gal(b1-4)GlcNAc(b1-3)Gal(b1-4)GlcNAc
# Outline: as §1
# [19] = target: Gal(b1-4)GlcNAc(b1-3)Gal(b1-4)GlcNAc(b1-3)Gal(b1-4)GlcNAc(b1-2)[Gal(b1-4)GlcNAc(b1-3)Gal(b1-4)GlcNAc(b1-3)Gal(b1-4)GlcNAc(b1-6)]Man(a1-6)[Gal(b1-4)GlcNAc(b1-3)Gal(b1-4)GlcNAc(b1-3)Gal(b1-4)GlcNAc(b1-2)Man(a1-3)]Man(b1-4)GlcNAc(b1-4)[Fuc(a1-6)]GlcNAc
# Outline: as §1
# [20] = target: Gal(b1-4)GlcNAc(b1-3)Gal(b1-4)GlcNAc(b1-3)Gal(b1-4)GlcNAc(b1-3)Gal(b1-4)GlcNAc(b1-2)Man(a1-3)[Gal(b1-4)GlcNAc(b1-3)Gal(b1-4)GlcNAc(b1-3)Gal(b1-4)GlcNAc(b1-3)Gal(b1-4)GlcNAc(b1-2)Man(a1-6)]Man(b1-4)GlcNAc(b1-4)GlcNAc
# Outline: as §1
# [21] = target: Gal(b1-4)GlcNAc(b1-3)Gal(b1-4)GlcNAc(b1-3)[Gal(b1-4)GlcNAc(b1-3)Gal(b1-4)GlcNAc(b1-6)]GalNAc
# Outline: as §1
# [22] = target: Gal(b1-4)GlcNAc(b1-3)[Gal(b1-4)GlcNAc(b1-6)]Gal(b1-4)GlcNAc
# Outline: as §1
# [23] = target: Gal(b1-4)GlcNAc(b1-6)GalNAc
# Outline: as §1
# [24] = target: Gal(b1-4)GlcNAc(b1-6)[Gal(b1-4)GlcNAc(b1-3)]GalNAc
# Outline: as §1
# Gal(b1-4)GlcNAc6P = target: Gal(b1-4)GlcNAc6P
# Outline: as §1
# Gal3S(b1-4)Glc = target: Gal3S(b1-4)Glc
# Outline: as §1
# [25] = target: Gal3S(b1-4)[Fuc(a1-3)]Glc6S
# Outline: as §1
# [26] = target: Gal3S(b1-4)[Fuc(a1-3)]GlcNAc
# Outline: as §1
binder,measurement,setting,value
"Gal 12 (Homo sapiens), Q96DT0 (protein) MSQPSGGRAPGTRIYSWSCPTVMSPGEKLDPIPDSFILQPPVFHPVVPYVTTIFGGLHAGKMVMLQGVVPLDAHRFQVDFQCGCSLCPRPDIAFHFNPRFHTTKPHVICNTLHGGRWQREARWPHLALRRGSSFLILFLFGNEEVKVSVNGQHFLHFRYRLPLSHVDTLGIFGDILVEAVGFLNINPFVEGSREYPAGHPFLLMSPRLEVPCSHALPQGLSPGQVIIVRGLVLQEPKHFTVSLRDQAAHAPVTLRASFADRTLAWISRWGQKKLISAPFLFYPQRFFEVLLLFQEGGLKLALNGQGLGATSMNQQALEQLRELRISGSVQLYCVHS",glycan array binding signal (z-score),[1],-0.876
same,glycan array binding signal (z-score),[2],6.26
same,glycan array binding signal (z-score),[3],3.71
same,glycan array binding signal (z-score),[4],5.15
same,glycan array binding signal (z-score),[5],-0.674
same,glycan array binding signal (z-score),[6],-0.63
same,glycan array binding signal (z-score),[7],4.56
same,glycan array binding signal (z-score),[8],0.193
same,glycan array binding signal (z-score),[9],2.65
same,glycan array binding signal (z-score),[10],2.44
same,glycan array binding signal (z-score),[11],-0.147
same,glycan array binding signal (z-score),Gal(a1-2)Gal,-0.863
same,glycan array binding signal (z-score),Gal(a1-6)Glc,-0.527
same,glycan array binding signal (z-score),[12],-0.349
same,glycan array binding signal (z-score),[13],0.94
same,glycan array binding signal (z-score),[14],-0.471
same,glycan array binding signal (z-score),[15],-0.574
same,glycan array binding signal (z-score),[16],-0.771
same,glycan array binding signal (z-score),[17],1.75
same,glycan array binding signal (z-score),[18],-0.453
same,glycan array binding signal (z-score),[19],3.44
same,glycan array binding signal (z-score),[20],2.32
same,glycan array binding signal (z-score),[21],-0.119
same,glycan array binding signal (z-score),[22],0.824
same,glycan array binding signal (z-score),[23],0.417
same,glycan array binding signal (z-score),[24],0.954
same,glycan array binding signal (z-score),Gal(b1-4)GlcNAc6P,0.272
same,glycan array binding signal (z-score),Gal3S(b1-4)Glc,0.451
same,glycan array binding signal (z-score),[25],3.19
same,glycan array binding signal (z-score),[26],2.76
